Values without a mark were called inactive. Results filed as inconclusive are left out. The source made the active and inactive calls. Unless noted, the call rests on the fitted dose curve; in most records, active means well fitted curve in the direction sought with a large enough effect; inconclusive means small, poorly fitted or top-dose-only effect, or another doubt; inactive means no such curve, though single readings can be large; an effect the other way counts as inactive or inconclusive.

Among the data in PubChem BioAssay (NCATS) are outcome and Potency values, retold here.

In experiment [1] the target is Atrial natriuretic peptide receptor 1 (Homo sapiens) (UniProt P16066). The experiment can be described thus: Natriuretic polypeptide receptor (hNpr1) antagonism - Pilot screen (AID 1347049; calls by dose curve;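 further: agonist-evoked cGMP luminescence read 20 min after hNppA addition; series mostly up to about 58 µM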). The method in brief:
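HEK293 cells co-expressing hNpr1 and the GloSensor pGS-40F cGMP luciferase sensor were preloaded with 2% GloSensor reagent for 2 h. Compounds were added for 30 min at room temperature, then cells were stimulated with 0.1 nM hNppA for 20 min before luminescence readout.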

The target of experiment [2] is Atrial natriuretic peptide receptor 2 (Homo sapiens) (UniProt P20594). The experiment can be described thus: Natriuretic polypeptide receptor (hNpr2) antagonism - Pilot subtype selectivity assay (AID 1347050; calls by dose curve; further: potency means the concentration at half of the fitted maximal effect). The method in brief:
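cGMP-sensor HEK293/hNpr2 cells; 2% GloSensor reagent 2 h RT; compounds 30 min; baseline luminescence read; 1 nM hNppC agonist 20 min RT; final luminescence read by CCD camera. Antagonism = reduced post-agonist signal.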

A short description of experiment [3]: NS1 protein of Zika virus - qHTS assay to identify small molecule inhibitors in human HEK 293 cells (AID 1347053). Further: nearly all actives have a fitted effect of over 55% in size. Further: potency means the concentration at half of the fitted maximal effect. The method in brief:
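Inhibition of NS1 expression was scored in HEK 293 cells given compound 1 h ahead of MR766 virus (MOI = 0.5). Following 24 h at 37 C, two anti-NS1 antibodies generated a TR-FRET signal, scaled between uninfected and infected controls.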

In experiment [4] the target is T1, Tyrosine-protein phosphatase non-receptor type substrate 1 (Homo sapiens) + Leukocyte surface antigen CD47 (Homo sapiens) (UniProt P78324+Q08722). The experiment in a line: CD47-SIRPalpha protein protein interaction - LANCE assay qHTS validation (AID 1347057; active means well fitted curve in the direction sought with a large enough effect in the signal ratio, with a control signal flat, not every such curve was filed as active; the % refers to the signal ratio; further: series mostly up to about 38 µM). The method in brief: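 First, His-tagged CD47 and Eu-labelled anti-His antibody met the compound for 30 min; next, site-specifically biotinylated SIRPalpha was added for 30 min; finally streptavidin-APC was added before reading the TR-FRET ratio.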
T1 sequence (P78324 whole entry, looked up): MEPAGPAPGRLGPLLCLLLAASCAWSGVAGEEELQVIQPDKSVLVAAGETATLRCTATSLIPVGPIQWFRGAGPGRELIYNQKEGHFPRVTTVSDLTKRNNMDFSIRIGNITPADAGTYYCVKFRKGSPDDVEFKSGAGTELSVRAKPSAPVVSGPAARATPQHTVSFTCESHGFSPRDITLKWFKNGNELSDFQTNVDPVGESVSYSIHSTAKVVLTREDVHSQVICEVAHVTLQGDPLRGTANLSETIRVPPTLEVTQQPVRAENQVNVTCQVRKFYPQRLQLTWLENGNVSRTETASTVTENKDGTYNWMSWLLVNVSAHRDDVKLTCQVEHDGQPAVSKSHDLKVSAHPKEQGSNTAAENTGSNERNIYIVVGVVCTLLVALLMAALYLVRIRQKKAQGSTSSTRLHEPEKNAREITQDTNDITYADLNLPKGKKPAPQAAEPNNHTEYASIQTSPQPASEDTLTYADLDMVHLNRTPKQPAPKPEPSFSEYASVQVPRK
T1 sequence (Q08722 whole entry, looked up): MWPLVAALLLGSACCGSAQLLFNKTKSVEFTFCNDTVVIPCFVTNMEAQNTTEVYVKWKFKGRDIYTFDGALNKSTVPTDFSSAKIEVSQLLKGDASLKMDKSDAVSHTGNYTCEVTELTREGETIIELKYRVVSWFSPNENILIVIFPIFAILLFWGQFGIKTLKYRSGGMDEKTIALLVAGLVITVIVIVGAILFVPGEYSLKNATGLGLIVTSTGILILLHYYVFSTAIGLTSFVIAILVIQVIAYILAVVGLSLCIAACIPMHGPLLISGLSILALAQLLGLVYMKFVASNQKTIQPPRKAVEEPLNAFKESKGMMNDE

The target in experiment [5] is Parathyroid hormone/parathyroid hormone-related peptide receptor (Homo sapiens) (UniProt Q03431). The experiment can be described thus: qHTS for PTHR1 Agonists: Optimization Screen against the NCGC LOPAC library (AID 1347079).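 Further: GloSensor cAMP luminescence in HEK-293 GP2 cells expressing human PTHR1 with IBMX.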 In outline: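 Compounds were tested across a qHTS titration. PTHR1-expressing GP2 cells report cAMP rises via GloSensor luminescence after 1 hr compound exposure at 37C with IBMX present.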
Chain of Parathyroid hormone/parathyroid hormone-related peptide receptor (Homo sapiens) (Q03431 whole entry, looked up): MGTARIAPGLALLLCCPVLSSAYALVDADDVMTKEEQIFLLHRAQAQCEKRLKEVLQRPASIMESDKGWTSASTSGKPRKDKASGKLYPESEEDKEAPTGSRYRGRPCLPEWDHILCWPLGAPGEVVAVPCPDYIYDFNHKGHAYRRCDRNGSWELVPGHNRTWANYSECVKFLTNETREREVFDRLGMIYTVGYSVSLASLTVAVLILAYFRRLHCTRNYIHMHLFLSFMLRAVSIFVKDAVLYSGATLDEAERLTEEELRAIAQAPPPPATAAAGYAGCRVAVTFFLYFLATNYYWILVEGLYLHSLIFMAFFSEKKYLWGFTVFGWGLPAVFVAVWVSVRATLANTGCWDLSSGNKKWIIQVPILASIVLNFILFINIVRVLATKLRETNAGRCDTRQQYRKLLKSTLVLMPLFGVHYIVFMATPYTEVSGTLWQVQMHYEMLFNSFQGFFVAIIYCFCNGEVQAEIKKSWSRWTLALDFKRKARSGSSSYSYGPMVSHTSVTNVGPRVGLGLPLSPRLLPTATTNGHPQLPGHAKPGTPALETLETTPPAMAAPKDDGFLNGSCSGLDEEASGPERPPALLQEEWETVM

A short description of experiment [6]: qHTS of pediatric cancer cell lines to identify multiple opportunities for drug repurposing: Primary screen for TC32 cells (AID 1347089). Further: nearly all actives have a fitted effect of over 60% in size. In outline:
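In the primary qHTS, MIPE compounds were tested at 11 concentrations (0.78 nM to 46 µM) and NPC compounds at 8 (0.59 nM to 46 µM) on TC32 cells for 48 h. CellTiter-Glo luminescence gave viability.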

Experiment [7] can be described thus: qHTS of pediatric cancer cell lines to identify multiple opportunities for drug repurposing: Primary screen for SJ-GBM2 cells (AID 1347091). In outline:
(§1)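 Eight- or eleven-point concentration series, 48 h treatment at 37 degrees C in growth media; readout CellTiter-Glo luminescence. Potency and efficacy were taken from the concentration-response curves.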
Background: Quantitative high-throughput screening tests each substance at several concentrations.

Experiment [8] in a line: qHTS of pediatric cancer cell lines to identify multiple opportunities for drug repurposing: Primary screen for A673 cells (AID 1347092). Further: nearly all actives have a fitted effect of over 45% in size. Further: potency means the concentration at half of the fitted maximal effect. In outline: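 48 h compound exposure, A673, 500-1,000 cells/well, 37 degrees C/5% CO2. MIPE: 11-point, 0.78 nM-46 µM; NPC: 8-point, 0.59 nM-46 µM (final). Readout CellTiter-Glo luminescence after 15 min RT.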
Experiment [9] is described as follows: qHTS of pediatric cancer cell lines to identify multiple opportunities for drug repurposing: Primary screen for BT-37 cells (AID 1347094). Further: series mostly up to about 57 µM. In outline: (§2)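 Plated cells (500-1,000 per well, growth media) were allowed to settle for 5 hours, treated with compound dilutions for 48 hours, then lysed with CellTiter-Glo for 15 min at room temperature before luminescence reading.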

Experiment [10] is described as follows: qHTS of pediatric cancer cell lines to identify multiple opportunities for drug repurposing: Primary screen for Saos-2 cells (AID 1347097). Further: nearly all actives have a fitted effect of over 40% in size. In outline:
as §2

Experiment [11] can be described thus: qHTS of pediatric cancer cell lines to identify multiple opportunities for drug repurposing: Primary screen for SK-N-SH cells (AID 1347098). Further: nearly all actives have a fitted effect of over 65% in size. Further: potency means the concentration at half of the fitted maximal effect. In outline: (§3)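 Cells (500-1,000/well) rested 5 h, then received compounds for 48 h; metabolically active cells were measured by CellTiter-Glo luminescence. Final concentrations spanned up to 46 µM (MIPE, 11-point) or 0.59 nM-46 µM (NPC, 8-point) in primary screens, 11-point in follow-ups.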

Experiment [12] is described as follows: qHTS of pediatric cancer cell lines to identify multiple opportunities for drug repurposing: Primary screen for NB1643 cells (AID 1347099). Further: nearly all actives have a fitted effect of over 50% in size. In outline: as §2
The nature of experiment [13]: qHTS of pediatric cancer cell lines to identify multiple opportunities for drug repurposing: Primary screen for LAN-5 cells (AID 1347100). The method in brief: (§4)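 Cells (500-1,000/well) in growth media were settled 5 h at 37 degrees C, then given compounds for 48 h. Viability was read as CellTiter-Glo luminescence. Primary runs used MIPE at 11 points (0.78 nM-46 µM) and NPC at 8 points (0.59 nM-46 µM); follow-ups used 11 points.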

The nature of experiment [14]: qHTS of pediatric cancer cell lines to identify multiple opportunities for drug repurposing: Primary screen for BT-12 cells (AID 1347101). Further: nearly all actives have a fitted effect of over 25% in size. In outline: as §3
The nature of experiment [15]: qHTS of pediatric cancer cell lines to identify multiple opportunities for drug repurposing: Primary screen for DAOY cells (AID 1347090). Further: series mostly up to about 46 µM; nearly all actives have a fitted effect of over 55% in size. In outline:
as §1

Experiment [16] in a line: qHTS of pediatric cancer cell lines to identify multiple opportunities for drug repurposing: Primary screen for SK-N-MC cells (AID 1347093). Further: series mostly up to about 46 µM. The method in brief: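 Metabolically active cells were quantified by ATP-dependent luminescence (CellTiter-Glo, 15 min at room temperature) following 48 h treatment. Cells had been plated at 500-1,000 per well and settled for 5 h beforehand.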

Experiment [17] in a line: qHTS of pediatric cancer cell lines to identify multiple opportunities for drug repurposing: Primary screen for NB-EBc1 cells (AID 1347095). In outline: as §2
Experiment [18] has as its target T1, Tyrosine-protein phosphatase non-receptor type substrate 1 (Homo sapiens) + Leukocyte surface antigen CD47 (Homo sapiens). The experiment can be described thus: CD47-SIRPalpha protein protein interaction - HTRF assay qHTS validation (AID 1347058; active means well fitted curve in the direction sought with a large enough effect in the signal ratio, not every such curve was filed as active; the % refers to the signal ratio; further: series mostly up to about 38 µM). In outline: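 TR-FRET read (Ch1/Ch2 ratio) of soluble extracellular CD47 and Avi-biotinylated SIRPalpha domains in PBS pH 7.4 with 0.05% IGEPAL; 7-point compound titration. Sequential 30 min room-temperature steps; non-biotinylated SIRPalpha as control inhibitor.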
Background: Time-resolved FRET reads energy transfer from a long-lived donor to a nearby acceptor.

The target is the same in experiment [19]. The experiment can be described thus: CD47-SIRPalpha protein protein interaction - Alpha assay qHTS validation (AID 1347059).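 Further: bead proximity luminescence from CD47 binding SIRPalpha after compound preincubation with SIRPalpha.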 The method in brief: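 Soluble extracellular domains: Avi-tag biotinylated SIRPalpha (25 nM) preincubated 30 min RT with compound, then 6His-CD47 (12.5 nM) 30 min; Ni-NTA acceptor and streptavidin donor beads (10 ug/mL) 30 min, AlphaScreen read. PBS pH 7.4, 0.05% IGEPAL.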

Experiment [20] is described as follows: qHTS of pediatric cancer cell lines to identify multiple opportunities for drug repurposing: Primary screen for U-2 OS cells (AID 1347096). Further: nearly all actives have a fitted effect of over 50% in size. The method in brief:
as §4

Chain of Atrial natriuretic peptide receptor 2 (Homo sapiens) (P20594 whole entry, looked up): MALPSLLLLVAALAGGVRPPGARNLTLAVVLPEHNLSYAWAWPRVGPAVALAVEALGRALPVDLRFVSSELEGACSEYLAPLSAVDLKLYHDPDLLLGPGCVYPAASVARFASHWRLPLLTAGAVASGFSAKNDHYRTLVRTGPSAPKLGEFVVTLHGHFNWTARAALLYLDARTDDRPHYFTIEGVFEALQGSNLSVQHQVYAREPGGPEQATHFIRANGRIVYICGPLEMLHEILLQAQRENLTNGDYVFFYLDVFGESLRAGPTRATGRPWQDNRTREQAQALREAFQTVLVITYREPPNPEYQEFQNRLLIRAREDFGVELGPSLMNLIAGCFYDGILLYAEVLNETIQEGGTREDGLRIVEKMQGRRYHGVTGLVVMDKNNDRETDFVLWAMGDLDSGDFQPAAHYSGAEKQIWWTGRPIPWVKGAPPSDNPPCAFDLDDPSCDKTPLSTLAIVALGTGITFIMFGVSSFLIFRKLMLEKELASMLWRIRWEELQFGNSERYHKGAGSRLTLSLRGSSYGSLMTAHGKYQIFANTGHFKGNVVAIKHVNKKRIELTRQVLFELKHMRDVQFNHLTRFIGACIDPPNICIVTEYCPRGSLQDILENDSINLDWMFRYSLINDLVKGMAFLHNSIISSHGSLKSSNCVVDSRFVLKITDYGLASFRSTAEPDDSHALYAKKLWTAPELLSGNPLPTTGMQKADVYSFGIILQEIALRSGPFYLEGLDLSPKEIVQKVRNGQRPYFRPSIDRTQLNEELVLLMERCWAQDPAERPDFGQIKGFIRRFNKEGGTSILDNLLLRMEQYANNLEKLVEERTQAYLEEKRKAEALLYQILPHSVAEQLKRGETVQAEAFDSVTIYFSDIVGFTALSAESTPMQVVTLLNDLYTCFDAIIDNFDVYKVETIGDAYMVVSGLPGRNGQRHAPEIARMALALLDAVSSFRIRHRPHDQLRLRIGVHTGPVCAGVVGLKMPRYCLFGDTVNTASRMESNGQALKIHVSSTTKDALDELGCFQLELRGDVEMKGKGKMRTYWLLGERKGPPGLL
Chain of Atrial natriuretic peptide receptor 1 (Homo sapiens) (P16066 whole entry, looked up): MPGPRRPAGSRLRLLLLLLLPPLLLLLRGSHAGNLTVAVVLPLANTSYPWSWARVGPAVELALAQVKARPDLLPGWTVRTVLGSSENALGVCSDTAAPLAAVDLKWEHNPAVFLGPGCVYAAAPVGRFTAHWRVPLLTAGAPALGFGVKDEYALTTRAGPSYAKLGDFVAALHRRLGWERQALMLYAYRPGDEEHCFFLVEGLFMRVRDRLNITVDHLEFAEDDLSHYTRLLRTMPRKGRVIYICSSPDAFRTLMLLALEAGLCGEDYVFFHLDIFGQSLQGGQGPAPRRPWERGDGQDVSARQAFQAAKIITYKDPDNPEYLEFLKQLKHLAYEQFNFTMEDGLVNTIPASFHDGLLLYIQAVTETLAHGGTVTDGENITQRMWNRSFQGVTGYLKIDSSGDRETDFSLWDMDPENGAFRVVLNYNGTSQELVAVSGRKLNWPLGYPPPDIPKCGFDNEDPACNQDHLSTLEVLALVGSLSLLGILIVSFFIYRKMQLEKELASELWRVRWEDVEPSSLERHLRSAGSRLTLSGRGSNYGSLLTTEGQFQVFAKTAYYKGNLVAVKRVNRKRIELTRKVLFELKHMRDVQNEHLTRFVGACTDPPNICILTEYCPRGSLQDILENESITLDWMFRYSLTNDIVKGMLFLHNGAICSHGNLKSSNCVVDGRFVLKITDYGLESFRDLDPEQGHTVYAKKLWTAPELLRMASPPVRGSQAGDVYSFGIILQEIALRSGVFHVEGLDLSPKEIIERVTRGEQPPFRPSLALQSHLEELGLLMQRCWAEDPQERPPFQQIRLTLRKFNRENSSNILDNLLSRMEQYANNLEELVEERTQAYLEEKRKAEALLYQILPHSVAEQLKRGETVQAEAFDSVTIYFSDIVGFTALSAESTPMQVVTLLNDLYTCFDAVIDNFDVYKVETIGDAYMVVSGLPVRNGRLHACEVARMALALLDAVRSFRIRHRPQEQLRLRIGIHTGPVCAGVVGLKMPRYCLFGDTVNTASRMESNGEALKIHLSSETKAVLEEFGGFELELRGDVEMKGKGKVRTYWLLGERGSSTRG

For the compound `COC(=O)C1=C(C)NC(C)=C(C(=O)OC)C1c1ccccc1[N+](=O)[O-]`, the compound was called inactive in experiment [1] and in experiment [4]. In addition, the Potency in experiment [2] is 13.1 µM (active); in experiment [11], 21.7 µM (active). The Potency entry in experiment [3], in [5], in [6], in [7], in experiment [8] and in experiment [9] was “inactive” each time. The Potency result in experiment [10], in [12], in experiment [13] and in experiment [14] was “inactive” in each case.
As for `CCCCCCCCCCCCCCCC(=O)NCCO`, the compound was called inactive in [1]. For the same compound, the Potency result in experiment [2], in experiment [3], in experiment [5], in [6], in [15] and in experiment [7] was “inactive” throughout. The Potency entry in [8], in [16], in [9], in experiment [17], in experiment [10] and in experiment [11] was “inactive” each time. The Potency entry in experiment [12], in experiment [13] and in [14] was “inactive” throughout.
With `CC(=O)OCC(=O)[C@@]1(O)CC[C@H]2[C@@H]3CCC4=CC(=O)CC[C@]4(C)[C@H]3C(=O)C[C@@]21C`, the result in [1], in [4], in [18] and in experiment [19] was inactive. Moreover, the Potency entry in experiment [2], in experiment [3], in experiment [5], in [6], in experiment [7] and in experiment [8] was “inactive” each time. Besides, the Potency entry in [9], in [17], in experiment [20], in experiment [11], in [13] and in experiment [14] was “inactive” each time.
In the case of `NC(=O)c1ncn([C@@H]2O[C@H](CO)[C@@H](O)[C@H]2O)n1`, the compound was classed as inactive in [1], in experiment [4], in [18] and in [19]. Besides, the Potency result in experiment [2], in experiment [3], in experiment [5], in experiment [15], in [7] and in [8] was “inactive” each time. For the same compound, the Potency result in [16], in [9], in [20], in experiment [10], in experiment [11] and in experiment [12] was “inactive” throughout. Further, the Potency entry in experiment [13] and in [14] was “inactive” in each case.
On to `CN(C)CCCN1c2ccccc2Sc2ccc(Cl)cc21`, for which the compound was called inactive in experiment [1] and in [4]. The Potency was 14.7 µM (active) in experiment [2], 7.08 µM (active) in experiment [3], 21.1 µM (active) in experiment [8] and 6.12 µM (active) in experiment [11]. In addition, the Potency result in [5] and in experiment [20] was “inactive” in each case.
On to `CCCn1cnc2c1c(=O)n(CCCCC(C)=O)c(=O)n2C`, for which the compound was classed as inactive in experiment [1], in experiment [4], in [18] and in experiment [19]. Besides, the Potency entry in experiment [2], in experiment [3], in experiment [5], in [6], in experiment [15] and in experiment [7] was “inactive” throughout. Moreover, the Potency entry in [16], in experiment [9], in experiment [17], in experiment [20], in experiment [10] and in experiment [11] was “inactive” throughout. For the same compound, the Potency result in experiment [12], in [13] and in experiment [14] was “inactive” throughout.
`CC(C(O)c1ccc(O)cc1)N1CCC(Cc2ccccc2)CC1` (stereo not drawn): the compound was called inactive in [1], in experiment [4], in experiment [18] and in [19]. Besides, the Potency entry in [2], in [3], in experiment [5], in [15], in experiment [7] and in experiment [8] was “inactive” each time. The Potency result in experiment [16], in [17], in experiment [20], in experiment [10], in experiment [12] and in experiment [13] was “inactive” each time. Moreover, the Potency entry in experiment [14] is “inactive”.
